Laboratory results from the supplement of paper PMC6411743.
± gives the standard deviation of the averaged measurements. About 6,500 targets were measured; listed, in parts, are those with the largest changes and a random draw of the rest.

Compound: Nc1ncnc2c1ncn2[C@@H]1O[C@H](COP(=O)(O)OP(=O)(O)OP(=O)(O)O)[C@@H](O)[C@H]1O [adenosine triphosphate]
Test: NP40-soluble protein abundance relative to vehicle (solubility fold change) (ratio); higher = more soluble protein in presence of ATP
Summary of the method: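 Across three independent experiments, values are fold changes against the detergent-processed vehicle for each replicate, based on vsn-normalised intensities. The samples were Jurkat crude lysate treated with eight concentrations (0.1 to 10 mM) for 10 min at room temperature and then 3 min at 37 °C. Lysate was solubilised with 0.8% NP40 and benzonase, ultracentrifuged, and the supernatant analysed by TMT-labelled LC-MS/MS.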

Chain of UniProt Q969X6 (Q969X6 whole entry, one chain of several): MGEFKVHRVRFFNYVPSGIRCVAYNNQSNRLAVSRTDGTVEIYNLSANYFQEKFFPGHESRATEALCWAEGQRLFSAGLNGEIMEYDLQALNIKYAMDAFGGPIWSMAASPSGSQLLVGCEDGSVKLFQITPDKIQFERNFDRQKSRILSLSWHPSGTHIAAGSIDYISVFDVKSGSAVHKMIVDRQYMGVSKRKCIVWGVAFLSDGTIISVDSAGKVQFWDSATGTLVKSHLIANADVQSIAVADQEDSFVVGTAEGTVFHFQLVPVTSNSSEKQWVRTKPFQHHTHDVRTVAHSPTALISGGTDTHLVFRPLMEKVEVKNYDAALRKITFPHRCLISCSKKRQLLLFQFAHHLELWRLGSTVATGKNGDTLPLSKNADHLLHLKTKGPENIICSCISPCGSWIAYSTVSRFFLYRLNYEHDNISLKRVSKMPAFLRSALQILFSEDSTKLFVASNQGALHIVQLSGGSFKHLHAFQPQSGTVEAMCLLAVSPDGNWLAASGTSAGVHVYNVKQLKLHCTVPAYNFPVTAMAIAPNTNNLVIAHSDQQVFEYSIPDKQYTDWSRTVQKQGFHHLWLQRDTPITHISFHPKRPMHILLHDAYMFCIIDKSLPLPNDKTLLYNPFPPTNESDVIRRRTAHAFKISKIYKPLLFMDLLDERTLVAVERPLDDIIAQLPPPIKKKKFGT
Chain of UniProt Q9BZG8 (Q9BZG8 whole entry, one chain of several): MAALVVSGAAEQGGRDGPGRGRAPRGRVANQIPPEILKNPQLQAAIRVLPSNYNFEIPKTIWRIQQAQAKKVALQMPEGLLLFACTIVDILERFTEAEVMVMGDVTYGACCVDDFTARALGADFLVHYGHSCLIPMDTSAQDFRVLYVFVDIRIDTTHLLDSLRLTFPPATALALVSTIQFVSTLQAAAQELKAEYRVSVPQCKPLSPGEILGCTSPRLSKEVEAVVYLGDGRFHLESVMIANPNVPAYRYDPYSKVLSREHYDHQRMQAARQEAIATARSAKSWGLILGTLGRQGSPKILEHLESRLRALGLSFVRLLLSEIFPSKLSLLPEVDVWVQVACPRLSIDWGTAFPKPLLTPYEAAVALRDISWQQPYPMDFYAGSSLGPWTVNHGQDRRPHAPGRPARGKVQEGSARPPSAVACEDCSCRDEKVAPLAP
Chain of UniProt Q9Y592 (Q9Y592 whole entry, one chain of several): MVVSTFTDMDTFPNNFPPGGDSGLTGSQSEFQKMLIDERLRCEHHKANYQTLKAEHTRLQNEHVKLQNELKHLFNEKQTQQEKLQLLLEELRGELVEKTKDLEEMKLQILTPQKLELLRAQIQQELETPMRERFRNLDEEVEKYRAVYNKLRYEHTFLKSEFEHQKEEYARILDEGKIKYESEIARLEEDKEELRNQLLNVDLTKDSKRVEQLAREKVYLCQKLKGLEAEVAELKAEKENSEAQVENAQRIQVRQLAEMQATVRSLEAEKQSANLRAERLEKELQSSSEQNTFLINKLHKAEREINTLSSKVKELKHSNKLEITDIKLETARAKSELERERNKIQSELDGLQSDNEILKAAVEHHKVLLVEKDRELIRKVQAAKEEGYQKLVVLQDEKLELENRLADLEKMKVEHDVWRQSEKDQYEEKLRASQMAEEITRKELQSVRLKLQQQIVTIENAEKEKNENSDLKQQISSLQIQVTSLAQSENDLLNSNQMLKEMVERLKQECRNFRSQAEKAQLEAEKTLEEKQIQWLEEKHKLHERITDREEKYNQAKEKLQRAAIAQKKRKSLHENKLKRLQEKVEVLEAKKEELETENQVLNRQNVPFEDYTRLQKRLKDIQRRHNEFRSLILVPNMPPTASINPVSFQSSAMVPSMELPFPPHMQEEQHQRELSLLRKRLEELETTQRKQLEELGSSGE
Chain of UniProt P52272 (P52272 whole entry, one chain of several): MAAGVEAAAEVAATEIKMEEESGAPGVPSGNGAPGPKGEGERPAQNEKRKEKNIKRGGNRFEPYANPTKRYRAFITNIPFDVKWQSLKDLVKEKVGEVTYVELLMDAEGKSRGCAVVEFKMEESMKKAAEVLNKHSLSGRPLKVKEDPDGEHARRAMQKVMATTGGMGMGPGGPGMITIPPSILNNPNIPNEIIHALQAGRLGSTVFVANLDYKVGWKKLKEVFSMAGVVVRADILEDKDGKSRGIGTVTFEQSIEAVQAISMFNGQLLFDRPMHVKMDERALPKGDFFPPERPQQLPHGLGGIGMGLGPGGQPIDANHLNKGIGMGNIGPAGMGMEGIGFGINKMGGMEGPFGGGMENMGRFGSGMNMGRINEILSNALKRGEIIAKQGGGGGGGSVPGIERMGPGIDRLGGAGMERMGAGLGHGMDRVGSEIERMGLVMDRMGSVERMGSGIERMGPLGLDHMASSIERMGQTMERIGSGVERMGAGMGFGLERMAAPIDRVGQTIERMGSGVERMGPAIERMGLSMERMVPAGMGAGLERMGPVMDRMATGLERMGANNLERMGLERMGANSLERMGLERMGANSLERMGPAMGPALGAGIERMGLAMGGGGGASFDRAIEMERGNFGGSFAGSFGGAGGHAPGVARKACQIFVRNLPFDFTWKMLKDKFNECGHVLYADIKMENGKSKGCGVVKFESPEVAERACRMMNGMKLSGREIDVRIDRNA
Chain of UniProt A0PK00 (A0PK00 whole entry): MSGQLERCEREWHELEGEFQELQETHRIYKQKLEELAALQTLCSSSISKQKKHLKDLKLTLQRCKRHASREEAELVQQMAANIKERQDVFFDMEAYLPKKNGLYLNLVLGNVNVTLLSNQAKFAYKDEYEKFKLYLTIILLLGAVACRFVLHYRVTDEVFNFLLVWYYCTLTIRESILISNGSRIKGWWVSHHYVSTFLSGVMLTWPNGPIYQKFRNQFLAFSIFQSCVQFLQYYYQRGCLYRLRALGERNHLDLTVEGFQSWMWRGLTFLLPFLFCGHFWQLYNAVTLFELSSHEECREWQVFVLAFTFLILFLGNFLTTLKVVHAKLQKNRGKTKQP
Chain of UniProt O14524 (O14524 whole entry): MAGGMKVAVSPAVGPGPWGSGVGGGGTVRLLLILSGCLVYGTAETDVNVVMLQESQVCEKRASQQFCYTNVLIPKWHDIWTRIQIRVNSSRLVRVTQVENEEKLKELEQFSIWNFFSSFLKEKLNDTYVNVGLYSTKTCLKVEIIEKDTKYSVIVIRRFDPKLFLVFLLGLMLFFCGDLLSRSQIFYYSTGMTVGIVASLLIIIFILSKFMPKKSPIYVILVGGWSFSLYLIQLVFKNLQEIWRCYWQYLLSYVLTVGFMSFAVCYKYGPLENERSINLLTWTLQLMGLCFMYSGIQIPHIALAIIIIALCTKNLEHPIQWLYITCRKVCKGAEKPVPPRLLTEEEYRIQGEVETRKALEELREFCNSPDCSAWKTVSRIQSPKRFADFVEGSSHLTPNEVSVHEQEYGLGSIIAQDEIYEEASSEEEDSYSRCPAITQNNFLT
Chain of UniProt Q9Y262 (Q9Y262 whole entry, one chain of several): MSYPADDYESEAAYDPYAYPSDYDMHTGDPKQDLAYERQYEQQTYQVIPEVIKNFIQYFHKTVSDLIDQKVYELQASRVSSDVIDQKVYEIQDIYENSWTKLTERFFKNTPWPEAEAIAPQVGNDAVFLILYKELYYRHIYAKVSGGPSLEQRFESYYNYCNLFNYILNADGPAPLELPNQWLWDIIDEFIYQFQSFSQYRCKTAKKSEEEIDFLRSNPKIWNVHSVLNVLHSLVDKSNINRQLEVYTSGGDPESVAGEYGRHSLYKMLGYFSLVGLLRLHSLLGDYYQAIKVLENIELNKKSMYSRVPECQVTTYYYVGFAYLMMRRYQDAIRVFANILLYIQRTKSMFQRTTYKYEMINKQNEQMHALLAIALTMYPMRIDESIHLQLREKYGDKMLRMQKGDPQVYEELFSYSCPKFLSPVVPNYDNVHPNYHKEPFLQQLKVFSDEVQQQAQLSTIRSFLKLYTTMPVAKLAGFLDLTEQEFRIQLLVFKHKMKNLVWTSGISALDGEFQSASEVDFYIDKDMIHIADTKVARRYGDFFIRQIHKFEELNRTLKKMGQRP
Chain of UniProt O14929 (O14929 whole entry, looked up): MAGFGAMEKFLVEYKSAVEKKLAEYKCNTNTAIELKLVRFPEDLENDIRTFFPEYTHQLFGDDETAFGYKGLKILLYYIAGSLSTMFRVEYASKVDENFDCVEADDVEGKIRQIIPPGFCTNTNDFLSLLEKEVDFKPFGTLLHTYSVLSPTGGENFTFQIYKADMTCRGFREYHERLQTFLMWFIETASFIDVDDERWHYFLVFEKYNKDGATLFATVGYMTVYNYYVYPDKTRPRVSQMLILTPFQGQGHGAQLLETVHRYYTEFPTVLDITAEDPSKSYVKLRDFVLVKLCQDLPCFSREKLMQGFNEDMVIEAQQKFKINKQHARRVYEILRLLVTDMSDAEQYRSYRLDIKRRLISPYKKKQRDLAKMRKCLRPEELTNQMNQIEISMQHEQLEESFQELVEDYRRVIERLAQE
Chain of UniProt Q6P1N9 (Q6P1N9 whole entry, one chain of several): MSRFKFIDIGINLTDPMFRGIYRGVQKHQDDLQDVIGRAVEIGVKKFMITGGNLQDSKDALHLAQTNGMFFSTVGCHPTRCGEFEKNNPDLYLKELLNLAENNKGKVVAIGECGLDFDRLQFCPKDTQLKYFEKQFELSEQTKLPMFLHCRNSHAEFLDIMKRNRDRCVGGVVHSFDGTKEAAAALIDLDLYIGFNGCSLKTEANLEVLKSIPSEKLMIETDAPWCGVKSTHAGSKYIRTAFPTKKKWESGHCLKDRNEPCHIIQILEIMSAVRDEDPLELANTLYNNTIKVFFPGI
Chain of UniProt Q8WYJ6 (Q8WYJ6 whole entry, one chain of several): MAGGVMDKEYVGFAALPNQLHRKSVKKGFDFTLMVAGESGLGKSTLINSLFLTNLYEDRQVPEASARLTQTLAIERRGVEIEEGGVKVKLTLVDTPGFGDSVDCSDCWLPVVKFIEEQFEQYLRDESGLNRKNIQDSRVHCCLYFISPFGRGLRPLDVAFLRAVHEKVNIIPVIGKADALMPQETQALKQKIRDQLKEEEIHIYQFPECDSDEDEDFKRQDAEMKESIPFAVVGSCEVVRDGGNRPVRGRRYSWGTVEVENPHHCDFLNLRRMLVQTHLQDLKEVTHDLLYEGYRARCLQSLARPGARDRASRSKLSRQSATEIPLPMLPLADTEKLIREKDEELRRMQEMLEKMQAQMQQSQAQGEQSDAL

Target	NP40-soluble protein abundance (concentration: 1mM)	NP40-soluble protein abundance (concentration: 2mM)	NP40-soluble protein abundance (concentration: 4mM)	NP40-soluble protein abundance (concentration: 6mM)	NP40-soluble protein abundance (concentration: 8mM)	NP40-soluble protein abundance (concentration: 10mM)
B0QY89|Q9Y262 (UniProt Q9Y262)	1.09 ± 0.093	1.25 ± 0.15	1.23 ± 0.075	1.35 ± 0.072	1.6 ± 0.1	1.7 ± 0.12
PDLIM1 (UniProt O00151)	0.963 ± 0.054	0.958 ± 0.031	0.944 ± 0.041	0.971 ± 0.016	0.939 ± 0.035	0.919 ± 0.036
J3KPF0 (UniProt Q9Y4D8)	1.08 ± 0.036	1.04 ± 0.068	1.05 ± 0.025	1.01 ± 0.1	1.02 ± 0.08	1 ± 0.044
G5E9W3|Q9UKF6 (UniProt Q9UKF6)	1.09 ± 0.073	1.1 ± 0.029	1.14 ± 0.025	1.11 ± 0.048	1.14 ± 0.029	1.18 ± 0.052
A0A0C4DGQ5|P04632 (UniProt P04632)	0.9315 ± 0.0081	0.964 ± 0.077	0.923 ± 0.022	0.884 ± 0.039	0.885 ± 0.0089	0.875 ± 0.06
M0QZM1|M0R019|P52272|P52272-2 (UniProt P52272)	0.988 ± 0.037	0.999 ± 0.016	1.01 ± 0.032	1.07 ± 0.014	1.04 ± 0.019	1.06 ± 0.024
K7ES61|Q9BYD3 (UniProt Q9BYD3)	1.02 ± 0.079	0.942 ± 0.099	0.907 ± 0.091	0.827 ± 0.14	0.892 ± 0.19	0.895 ± 0.17
G8JLQ3|P78537|P78537-2 (UniProt P78537)	0.965 ± 0.12	0.88 ± 0.076	0.834 ± 0.1	0.861 ± 0.12	0.816 ± 0.032	0.702 ± 0.15
UniProt A0FGR8-2|H7BXI1|A0FGR8-6	1 ± 0.026	1.02 ± 0.025	1.02 ± 0.015	0.997 ± 0.052	1.02 ± 0.03	1.02 ± 0.047
I3L1H5|Q9BZG8 (UniProt Q9BZG8)	0.984 ± 0.17	1.03 ± 0.12	0.987 ± 0.16	0.898 ± 0.12	0.987 ± 0.16	0.917 ± 0.13
UniProt O00567	1.04 ± 0.038	1.1 ± 0.033	1.24 ± 0.02	1.38 ± 0.06	1.68 ± 0.064	2.11 ± 0.2
I3L2M1|J3KNL2|Q8WYJ6 (UniProt Q8WYJ6)	0.941 ± 0.031	0.945 ± 0.017	0.948 ± 0.022	0.928 ± 0.033	0.932 ± 0.04	0.941 ± 0.033
H7C5U8|Q9P0M9 (UniProt Q9P0M9)	1.12 ± 0.16	0.995 ± 0.22	0.923 ± 0.19	0.944 ± 0.29	0.902 ± 0.19	0.894 ± 0.24
XYLB (UniProt O75191)	1 ± 0.053	0.986 ± 0.062	0.984 ± 0.097	0.965 ± 0.069	0.99 ± 0.075	0.967 ± 0.053
J3KQ34|Q9H9Q2 (UniProt Q9H9Q2)	0.89 ± 0.097	0.87 ± 0.04	0.855 ± 0.072	0.873 ± 0.093	0.878 ± 0.032	0.77 ± 0.1
HAT1 (UniProt O14929)	1.01 ± 0.16	0.995 ± 0.098	0.957 ± 0.08	0.895 ± 0.15	0.97 ± 0.09	0.955 ± 0.04
UniProt O14524	0.824 ± 0.11	0.887 ± 0.1	0.841 ± 0.017	0.899 ± 0.066	0.872 ± 0.029	0.896 ± 0.036
A0A087X176|Q6ZRP7 (UniProt Q6ZRP7)	0.958 ± 0.057	0.983 ± 0.011	0.961 ± 0.028	0.99 ± 0.029	0.953 ± 0.026	0.96 ± 0.037
DHX15 (UniProt O43143)	1.25 ± 0.079	1.24 ± 0.071	1.24 ± 0.079	1.24 ± 0.1	1.33 ± 0.074	1.29 ± 0.044
H3BSH7|Q969X6|Q969X6-3 (UniProt Q969X6)	1.1 ± 0.14	1.21 ± 0.03	1.26 ± 0.058	1.425 ± 0.0083	1.46 ± 0.084	1.78 ± 0.047
E9PEB9|Q03001|Q03001-3 (UniProt Q03001)	0.92 ± 0.1	0.924 ± 0.041	0.942 ± 0.081	0.959 ± 0.15	0.899 ± 0.09	0.968 ± 0.056
I3L0L6|Q9H6Y7 (UniProt Q9H6Y7)	0.901 ± 0.033	0.93 ± 0.016	0.896 ± 0.051	0.962 ± 0.064	0.921 ± 0.066	0.864 ± 0.065
J3KNW7|Q9Y592|Q9Y592-2 (UniProt Q9Y592)	1.06 ± 0.072	0.9299 ± 0.0068	1.02 ± 0.032	1.04 ± 0.028	1.07 ± 0.062	0.993 ± 0.077
MED7 (UniProt O43513)	1.23 ± 0.3	1.17 ± 0.091	1.09 ± 0.056	1.2 ± 0.37	1.23 ± 0.26	1.28 ± 0.34
H3BPD5|P78549|P78549-2|P78549-3 (UniProt P78549)	1.12 ± 0.16	1.2 ± 0.029	1.3 ± 0.1	1.51 ± 0.2	1.72 ± 0.19	1.89 ± 0.12
G3V0H0|O43913|O43913-2 (UniProt O43913)	1.03 ± 0.12	1.01 ± 0.097	1.02 ± 0.08	1 ± 0.13	1.08 ± 0.078	1.02 ± 0.061
E5RG17|Q6P1N9 (UniProt Q6P1N9)	0.989 ± 0.02	0.974 ± 0.013	0.965 ± 0.02	0.963 ± 0.052	0.937 ± 0.019	0.968 ± 0.019
H0Y6E7|H3BT71|P38159|P38159-2 (UniProt P38159)	1.13 ± 0.068	1.22 ± 0.042	1.34 ± 0.046	1.56 ± 0.087	1.62 ± 0.026	1.79 ± 0.064
B4DEN4|E7EV05|E9PFU9|Q8WV99|Q8WV99-2 (UniProt Q8WV99)	0.955 ± 0.084	0.953 ± 0.046	0.943 ± 0.059	0.958 ± 0.066	0.91 ± 0.037	0.902 ± 0.062
TMEM120B (UniProt A0PK00)	0.948 ± 0.058	1.05 ± 0.042	1.04 ± 0.09	0.894 ± 0.12	1.15 ± 0.13	1.13 ± 0.14
